Phagocyt inh: inhibitors of macrophage phagocytosis, primary screen, imaging, J774A.1 cells, IgG beads. J774A.1 macrophage IgG-bead phagocytosis. AID 1029, 2008. inhibition, % at 5 µM. hit rate 0.07% among 110,000;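 active means inhibition above the mean of the plate negative controls plus 5 SD, cut at about 13% in these data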;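 further: phagocytic index as fraction of beads internalized from green versus red external bead signal; plate controls were DMSO negative control for no effect and cytochalasin-D positive control for full effect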
Mac1 fbg inh: inhibitors of CD11b/CD18 adhesion to fibrinogen, primary screen, K562 cells, luminescence. Integrin beta-2 (Homo sapiens) + Integrin alpha-M (Homo sapiens), P05107+P11215. ATPlite luminescence; Mn2+ added to activate the integrin. inhibition, % at 10 µM. hit rate 0.54% among 93,000. AID 1497, 2009;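 active means primary inhibition of 50% or more at 10 µM, then 40% or more on retest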
Target sequence (P05107 whole entry, looked up, other chains not shown): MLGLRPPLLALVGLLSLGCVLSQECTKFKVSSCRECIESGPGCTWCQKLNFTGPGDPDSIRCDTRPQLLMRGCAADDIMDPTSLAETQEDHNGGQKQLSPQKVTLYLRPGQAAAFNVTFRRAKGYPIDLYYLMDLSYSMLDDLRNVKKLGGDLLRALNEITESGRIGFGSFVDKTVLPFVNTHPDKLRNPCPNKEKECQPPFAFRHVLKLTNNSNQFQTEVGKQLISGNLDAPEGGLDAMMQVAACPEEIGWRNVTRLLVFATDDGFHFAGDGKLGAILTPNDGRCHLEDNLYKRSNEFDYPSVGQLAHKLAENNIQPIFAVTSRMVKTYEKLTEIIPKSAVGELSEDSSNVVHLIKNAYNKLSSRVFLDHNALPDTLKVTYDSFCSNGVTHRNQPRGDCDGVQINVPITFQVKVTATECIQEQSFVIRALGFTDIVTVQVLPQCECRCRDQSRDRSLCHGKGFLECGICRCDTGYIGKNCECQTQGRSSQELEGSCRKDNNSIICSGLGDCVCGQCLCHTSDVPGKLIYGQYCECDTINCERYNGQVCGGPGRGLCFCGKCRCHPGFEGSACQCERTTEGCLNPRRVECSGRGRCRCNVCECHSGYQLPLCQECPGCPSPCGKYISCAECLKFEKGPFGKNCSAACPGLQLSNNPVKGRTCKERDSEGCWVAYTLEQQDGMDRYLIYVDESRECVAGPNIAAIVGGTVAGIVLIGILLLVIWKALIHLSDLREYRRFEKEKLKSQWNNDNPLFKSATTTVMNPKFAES
CD11b adhes enh: enhancers of CD11b/CD18 adhesion to fibrinogen, primary screen, K562 cells, luminescence; ATPlite luminescence; activation, % at 10 µM; hit rate 0.07% among 93,000; AID 1499, 2009;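 active means 10 µM primary screen giving 50% or more activity, confirmed by 40% or more on retest at that dose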
MRP resist rev: reversal of MRP1-mediated doxorubicin resistance, primary screen, H69AR cells, doxorubicin co-treatment; H69AR cells + 2 uM doxorubicin, CellTiter-Glo, 72 h; differential viability (reversal), % at 10 µM; hit rate 0.04% among 85,000; AID 602, 2007;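 active means viability drop by adding the cancer drug above about 55%, with treated viability meeting a 40% cutoff, limit read from the data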;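 further: viability without doxorubicin minus viability with 2 µM doxorubicin for each compound; larger differential means the compound sensitizes cells more to doxorubicin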
MRP-1 activ: H69AR viability gain despite doxorubicin, primary screen, MRP-1 activator project, H69AR cells, CellTiter-Glo | viability increase, % at 10 µM | hit rate 0.61% among 140,000 | viability rescue | AID 799, 2007;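 active means viability gain under doxorubicin at or above a set limit, the compound median plus 3 SD, cut at about 4.7% in these data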;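 further: MRP-1 overexpressing cells given doxorubicin 25 µM after compound pretreatment; 18-22 h compound pretreatment then 72 h with doxorubicin before readout; 0% = doxorubicin-only wells and 100% = vehicle-treated cells without doxorubicin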
FAK inh: FAK kinase inhibitors, primary screen, biochemical; Focal adhesion kinase 1 (Homo sapiens), Q05397; biochemical FAK kinase activity assay; inhibition, %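 (tested at 7 µM)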; hit rate 0.84% among 97,000; AID 727, 2007;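 further: 0% = DMSO and 100% = reference compound high control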
FAK inh confirm: FAK kinase inhibitors, retest, confirmation, biochemical. shares compounds with FAK inh. FAK kinase biochemical inhibition assay. inhibition, % at 7 µM. hit rate 28% among 750
* marks the source's active call; other numbers are inactive results. The list is not random: actives were taken first. Their share in the collection is about 1.5%. Unless noted, no stated cut-off is given here; in the data, active means inhibition above about 19%; inactive means the rest.

Results for O=c1nc2s/c(=C\c3ccco3)c(=O)n2nc1Cc1ccc(F)cc1 ?
Phagocyt inh: 2.0; Mac1 fbg inh: -22.8; CD11b adhes enh: 76.9; MRP resist rev: 10.6; MRP-1 activ: -4.0; FAK inh: 24.4*; FAK inh confirm: 4.5

Results for COC(=O)CC1SC(=O)NC1=Nc1ccc(O)cc1 (centres undefined) ?
MRP resist rev: -2.6; MRP-1 activ: -1.9; FAK inh: 0.2

What do the screens show for `COc1ccc(OC)c(N2C(=O)[C@@H]3C(c4ccccc4Cl)=NO[C@@H]3C2=O)c1`?
Phagocyt inh: -3.0; Mac1 fbg inh: -3.6; CD11b adhes enh: 2.4; MRP resist rev: 7.0; MRP-1 activ: -2.8; FAK inh: 19.3*; FAK inh confirm: 8.2

What do the screens show for `N#Cc1ccccc1/C=N/Nc1nc(-c2ccccc2)c2cc(Cl)ccc2n1`?
Phagocyt inh: -3.7; Mac1 fbg inh: -14.1; CD11b adhes enh: 9.8; MRP-1 activ: -5.7; FAK inh: 50.1*; FAK inh confirm: 34.2*

How did CCCc1[nH]nc2c1C(c1ccc(O)c(OC)c1)C(C#N)=C(N)O2 (centres undefined) do in these assays?
Phagocyt inh: 5.3; Mac1 fbg inh: 9.0; CD11b adhes enh: -0.9; MRP resist rev: -14.4; MRP-1 activ: -4.6; FAK inh: 20.0*; FAK inh confirm: 0.4

How did CCN1CCN(c2nc3c(c(=O)n(C)c(=O)n3C)n2CCSc2nccc(C)n2)CC1 do in these assays?
Phagocyt inh: -0.7; Mac1 fbg inh: -7.3; CD11b adhes enh: -1.4; MRP resist rev: 3.3; MRP-1 activ: -0.6; FAK inh: -2.5

How did Cc1ccc2nc(SCC(=O)Nc3nnc(SCC(N)=O)s3)[nH]c2c1 do in these assays?
Phagocyt inh: -2.8; Mac1 fbg inh: -8.9; CD11b adhes enh: -0.1; MRP-1 activ: -2.8; FAK inh: 1.1

Results for O=C(O)/C=C/C(=O)NC1CCS(=O)(=O)C1 (centres undefined) ?
Phagocyt inh: 2.7; MRP-1 activ: -0.7

What do the screens show for `NC(=O)c1sc2nc3c(c(-c4ccco4)c2c1N)CCC3`?
Phagocyt inh: -0.2; Mac1 fbg inh: 10.2; CD11b adhes enh: 2.9; MRP resist rev: -5.7; MRP-1 activ: -5.0; FAK inh: 34.2*; FAK inh confirm: 20.4*

What do the screens show for `CCCCNC(=O)C(=O)N/N=C/c1ccc(OCC(=O)Nc2cccc(OC)c2)c(OC)c1`?
Phagocyt inh: -0.7; MRP-1 activ: -1.2

How did Nc1c(N2CCOCC2)cc(Cl)c2nonc12 do in these assays?
Phagocyt inh: -0.6; Mac1 fbg inh: -5.5; CD11b adhes enh: -6.6; MRP resist rev: -3.5; MRP-1 activ: -1.4; FAK inh: 1.1

Results for Cc1ccc2c(c1)cc1c(=O)[nH]ncn12 ?
MRP-1 activ: -2.5; FAK inh: 37.5*; FAK inh confirm: 12.0

How did COC(=O)Nc1ccc(S(=O)(=O)Nc2ccc(O)cc2)cc1 do in these assays?
MRP resist rev: 59.7*; MRP-1 activ: -3.0; FAK inh: 0.6

What do the screens show for `O=S(=O)(Nc1ccc(N2CCCCC2)cc1)c1cccs1`?
Phagocyt inh: -0.1; Mac1 fbg inh: 64.3; CD11b adhes enh: 2.3; MRP resist rev: -3.8; MRP-1 activ: -3.0; FAK inh: 9.5

How did Cc1cccc(NC(=O)NCc2ccc3c(c2)cc(C)n3C)c1 do in these assays?
Phagocyt inh: 3.1; Mac1 fbg inh: 11.6; CD11b adhes enh: 50.8; MRP resist rev: 3.4; MRP-1 activ: -0.8; FAK inh: 22.1*; FAK inh confirm: -7.0

What do the screens show for `Cc1nc(NCc2ccco2)c2oc3ccccc3c2n1`?
Phagocyt inh: -0.1; Mac1 fbg inh: -30.5; CD11b adhes enh: 2.6; MRP-1 activ: -1.5; FAK inh: 23.9*; FAK inh confirm: 8.1

How did CC(=O)n1nc(-c2cccc(C)c2)nc1SCC(=O)Nc1ccccc1 do in these assays?
Phagocyt inh: -0.6; Mac1 fbg inh: -37.0; CD11b adhes enh: 4.8; MRP-1 activ: -3.0; FAK inh: 19.1*; FAK inh confirm: 9.3

How did Cc1cc(NCCCn2ccnc2)n2nc(C)c(-c3ccccc3)c2n1 do in these assays?
Mac1 fbg inh: 2.5; CD11b adhes enh: -2.8; MRP resist rev: -24.2; MRP-1 activ: -3.5; FAK inh: -1.5

How did O=C(CSc1nc(-c2ccc(F)cc2)cs1)N1CCc2ccccc21 do in these assays?
Phagocyt inh: 0.0; Mac1 fbg inh: -15.7; CD11b adhes enh: -2.0; MRP-1 activ: -0.1; FAK inh: -0.2

Results for Cc1cc(-c2csc(NC(=O)c3ccc(=O)n(C)n3)n2)c(C)n1CC1CCCO1 (centres undefined) ?
Phagocyt inh: -0.5; Mac1 fbg inh: -12.9; CD11b adhes enh: 25.8; MRP resist rev: 6.2; MRP-1 activ: -0.3; FAK inh: 22.0*; FAK inh confirm: 5.4

Results for CCc1c(C)nc(SCC(=O)c2cccs2)c(C#N)c1C ?
Phagocyt inh: 0.1; Mac1 fbg inh: -4.5; CD11b adhes enh: -0.3; MRP resist rev: -8.4; MRP-1 activ: -1.5; FAK inh: 30.4*; FAK inh confirm: 25.9*

How did O=C(NC1CCCC1)c1ccc2nc(-c3ccco3)c(-c3ccco3)nc2c1 do in these assays?
Phagocyt inh: -1.1; Mac1 fbg inh: 6.2; CD11b adhes enh: -3.2; MRP resist rev: -6.3; MRP-1 activ: -3.1; FAK inh: 19.2*; FAK inh confirm: 2.6

Results for O=C(Oc1ccc(-c2cnc3ccccc3n2)cc1)c1cccc([N+](=O)[O-])c1 ?
Phagocyt inh: 0.0; Mac1 fbg inh: -24.9; CD11b adhes enh: -0.2; MRP-1 activ: 0.0; FAK inh: -0.5

What do the screens show for `CC1CCCN(Cc2c(O)ccc3c(=O)c(-c4nc5ccccc5s4)c(N)oc23)C1` (centres undefined)?
MRP-1 activ: -5.9; FAK inh: 34.2*; FAK inh confirm: 8.0

How did N#Cc1cccc(NC(=O)CSc2ccc3c4c(cccc24)C(=O)c2ccccc2-3)c1 do in these assays?
Phagocyt inh: -0.3; Mac1 fbg inh: -2.0; CD11b adhes enh: 62.2; MRP-1 activ: -4.5; FAK inh: 27.3*; FAK inh confirm: 21.8*

Results for O=C(Oc1ccc(-c2cnc3ccccc3n2)cc1)c1ccc(Br)o1 ?
Phagocyt inh: -2.1; Mac1 fbg inh: 14.6; CD11b adhes enh: 2.3; MRP resist rev: -2.4; MRP-1 activ: -0.8; FAK inh: 47.4*; FAK inh confirm: 24.3*

How did CCC1CCc2c(sc(NC(=O)CSc3nc(-c4ccco4)cc(C(F)(F)F)n3)c2C#N)C1 (centres undefined) do in these assays?
Phagocyt inh: -0.8; Mac1 fbg inh: -20.7; CD11b adhes enh: 1.6; MRP resist rev: -0.6; MRP-1 activ: 1.0; FAK inh: 2.5

What do the screens show for `CC(=O)c1ccc(NCC(=O)N2CCN(c3ccccc3)CC2)cc1`?
Phagocyt inh: -0.4; Mac1 fbg inh: -23.3; CD11b adhes enh: 40.8; MRP resist rev: 5.4; MRP-1 activ: -1.3; FAK inh: 19.8*; FAK inh confirm: 19.2*
